Source: PubChem BioAssay (NCI)
This is part of a sample that, as a whole, favours compounds with a hit. Of some 83,000 tested, about 20% had one in any assay.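 Assay: single dose, 48 h. Readout: percent growth (0 = no net growth; negative = cell death). Active: <10.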 A number with no mark means an inactive call. Calls of active or inactive are those of the source.

What follows are compounds tested on OVCAR-4 ovarian (assay: NCI-60 one-dose screen, 48 h (100 = growth as untreated, 0 = no growth, -100 = all killed)). Details: 10 µM unless noted.

Row | SMILES | growth
1 | O=C(Nc1ccc(O)cc1)C(Cl)(Cl)Cl | 105%
2 | CCCOC(=O)N[C@H]1CCc2c(Br)c(OC)c(OC)c(OC)c2-c2ccc(SC)c(=O)cc21 | 32.6%
3 | CCOC(=O)[C@@H](C)C[C@H](Cc1ccccc1)NC(=O)c1csc([C@@H](C[C@H](C(C)C)N(C)C(=O)[C@@H](NC(=O)[C@H]2CCCCN2C)C(C)(C)CC)OC(C)=O)n1 | 30.4%
4 | COc1ccc(NC([Se])=NC23CC4CC(CC(C4)C2)C3)cc1 | 6.53% (active)
5 | ClCCN(CCCl)c1ccc(/C=N\N=C\c2ccc(N(CCCl)CCCl)cc2)cc1 | 53%
6 | C[C@@]12CC=C3c4nc(Nc5cccc(O)c5)sc4CC[C@]3(C)[C@H]1CC[C@]1(C)C(=O)CC[C@@H]21 | 52.1%
7 | O=[N+]([O-])/C=C\c1ccc(Cl)c(Cl)c1 | 84.4%
8 | CC(C)OC(=O)[C@H](C)NP(=O)(Oc1ccccc1)C1CCCN(O)C1=O (some centres undefined) | 107%
9 | COC(=O)CCC1=C(C)c2cc3[n-]c(cc4nc(cc5[n-]c(cc1n2)c(CCC(=O)OC)c5C)C=C4C)cc3C.[Cd+2] | 37.7%
10 | C=CCn1cc(C=C2C(=O)N(C)C(=O)N(C)C2=O)c2ccccc21 | 97.6%
11 | COC(=O)[C@@H](C)C[C@H](Cc1ccccc1)NC(=O)c1nc([C@@H](C[C@H](C(C)C)N(C)C(=O)[C@@H](NC(=O)[C@H]2C[C@H](O)CCN2C)C(C)C)OC(C)=O)sc1C(C)C | 35.6%
12 | N#CC1C(C#N)C2CCC1C1C2N1c1ccccc1 (centres undefined) | 106%
13 | CC(C)(NC(=O)O[C@@H]1CN2CCC1CC2)c1csc(-c2ccc(F)cc2)n1 | 97.4%
14 | CCC(C)(C)[C@H](NC(=O)[C@H]1CCCCN1C)C(=O)N(C)[C@H](C[C@@H](OC(C)=O)c1nc(C(=O)N[C@@H](Cc2ccccc2)C[C@H](C)C(=O)O)cs1)C(C)C | 40.4%
15 | C[C@]12CCc3sc(-c4ccccc4O)nc3C1=CC[C@@H]1[C@@H]2CC[C@]2(C)C(=O)CC[C@@H]12 | 108%
16 | CCOC(=O)N1CC1 | 93.1%
17 | N#CC1(C#N)C(c2ccc(N(CCCl)CCCl)cc2)OC23CCCCC2C1(C#N)C(=N)O3 (centres undefined) | 91.9%
18 | Cc1cccc(N2CCN(C(C)C#N)CC2)c1 (centres undefined) | 114%
19 | O=C(N/N=C\c1ccc(N(CCCl)CCCl)cc1)c1cccc([N+](=O)[O-])c1 | 87%
20 | CC(=O)OC[C@]1(C)C=C2C(=O)[C@](C)(O)C3(CC3)C(C)=C2[C@H]1O | -9.54% (active)
21 | CS(=O)(=O)CCN1CC2CCCC(C2)C1 | 102%
22 | CCOC(=O)[C@@H](C)C[C@H](Cc1ccccc1)NC(=O)c1csc([C@@H](C[C@H](C(C)C)N(C)C(=O)[C@@H](NC(=O)[C@H]2C[C@H](O)CCN2C)C(C)C)OC(C)=O)n1 | 35.2%
23 | Cc1cc(N(CCCl)CCCl)ccc1C=Nc1ccccc1-c1ccccc1 | 99.5%
24 | CNC(=O)Oc1ccc2c(c1)OCO2 | 116%
25 | COc1ccc(N(CC(=O)NCCC[Te]c2ccccc2)C(=O)CCSC2=C(C)C(=O)c3ccccc3C2=O)cc1 | 20.2%
26 | Cn1cccc1C1CC(=O)N(CCC[Se]C#N)C1=O (centres undefined) | 31.2%
27 | CC1(C)[C@H](O)[C@H](F)C[C@@]2(C)Oc3ccc(C(=O)Nc4ccc5c(c4)NC(=O)C54CCN(CCCCC#N)CC4)cc3C[C@H]12 | 64.9%
28 | CCOC(=O)[C@@H](C)C[C@H](Cc1ccccc1)NC(=O)c1nc([C@@H](C[C@H](C(C)C)N(C)C(=O)[C@@H](NC(=O)[C@H]2CCCCN2C)C(C)C)OC(C)=O)sc1CCOCc1ccccc1 | 14.9%
29 | C[C@]12CCc3sc(-c4cccc(F)c4)nc3C1=CC[C@@H]1[C@@H]2CC[C@]2(C)C(=O)CC[C@@H]12 | 65.1%
